High-throughput results deposited in PubChem BioAssay by National Center for Advancing Translational Sciences (NCATS).
A549 viability – kills or reduces viability of A549 cells in Nrf2 counter-screen. A549 ARE-Fluc cells, CellTiter-Fluor viability, 18-24 h. Potency, µM (doses to about 46 µM), inactives show at the highest dose activity change, negative = cytotoxicity, hits mostly inhibitors. hit rate 0.16% among 390,000; also: % is scaled to controls: 0 for no effect and ±100 for the full control effect
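A549 ARE_Fluc cells in 5% FBS OPTI-MEM were exposed to compounds in concentration-response for 18-24 h at 37 deg C. Viability was read by CellTiter-Fluor fluorescence (Ex 405/Em 525) after 30 min, before the luciferase read.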
Nrf2 inh – Nrf2 pathway inhibition; AID 504444; A549 ARE-Fluc reporter, luciferase luminescence, 18-24 h; hit rate 2.1% among 360,000; Potency, µM (highest dose often 46 µM), for inactives: at the highest dose activity change, negative = inhibition, hits mostly inhibitors; also: % is scaled to controls: 0 for no effect and ±100 for the full control effect; nearly all actives have a fitted effect of over 60% in size
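Reporter: ARE-Fluc in A549. Exposure: 18-24 h, 37 °C, 5% CO2, 5% FBS OPTI-MEM. Readouts: fluorescent cytotoxicity (CellTiter-Fluor), then luminescent Nrf2 signal after BugLite.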
ATXN2 expr inh – inhibitors of ATXN2 expression; HEK-293 ATXN2-luciferase reporter, luminescence, 24 h; Potency, µM (highest dose often 57 µM), without a hit: at the top dose activity change, negative = inhibition, hits mostly inhibitors; hit rate 0.72% among 360,000; also: % is scaled to controls: 0 for no effect and ±100 for the full control effect; nearly all actives have a fitted effect of over 55% in size
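ATXN2-luciferase reporter cells (luciferase flanked by upstream and downstream ATXN2 gene portions) were treated 24 h at 37 °C with compounds at up to 57 uM. SteadyGlo luminescence gave expression; GF-AFC fluorescence gave viability.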
S2 tox – cell viability loss in ATXN counter-screen; S2 cells (HEK-293 line with an ATXN2-luciferase reporter) viability, CellTiter-Fluor protease fluorescence, 24 h; Potency, µM (doses to about 56.7 µM), actives largely listed as cytotoxic; hit rate 0.49% among 400,000; AID 651635; also: nearly all actives have a fitted effect of over 40% in size
Nrf2 ARE act – Nrf2 pathway activation | AREc32 ARE-luciferase reporter (MCF7-derived line), luminescence, 24 h | Potency, µM (top dose mostly 46.1 µM), for the others: at the highest dose activation, usual class: activators | hit rate 0.31% among 410,000 | AID 624171; also: % of control where 0% means no effect; nearly all actives have a fitted effect of over 65% in size
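Nrf2 activation is followed as ARE-luciferase induction in the AREc32 line after one day of compound treatment; luminescence is read with Steady-Glo.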
* = called active by the depositor; i = inactive; ? = inconclusive; . = not tested or not shown; ! = a repeat was not active; [ ] = dose if it differs, or a comment. The list is not random: actives were taken first. Their share in the collection is about 2.9%. Calls follow the shape of the dose curve; as a rule, active = well fitted curve in the direction sought with a large enough effect; inconclusive = small, poorly fitted or top-dose-only effect, or another doubt; inactive = no such curve, though single readings can be large; an effect the other way counts as inactive or inconclusive. Potency is read from the fitted curve at half-maximal effect.

SMILES	A549 viability	Nrf2 inh	ATXN2 expr inh	S2 tox	Nrf2 ARE act
CC(C)(C)C(=O)Nc1ccc(Sc2ccc([N+](=O)[O-])cc2)cc1	1%	16µM*	?	?	5%
O=C(NCC(c1cccs1)N1CCOCC1)c1ccccc1NS(=O)(=O)c1ccc(Cl)c([N+](=O)[O-])c1 (configuration not stated)	1%	?	.	?	27%
CCN1C(=O)c2cccc3c(S(=O)(=O)N(C(C)=O)c4ccc(OC(C)=O)cc4)ccc1c23	-16%	26µM*	.	i	29%
CNS(=O)(=O)c1cccc(C(=O)OCC(=O)c2ccc[nH]2)c1	-1%	7%	2%	?	0%
Cc1ccccc1C1(CC(=O)N2CCCC(C)C2)CC(=O)N(Cc2cccnc2)C1=O (configuration not stated)	.	.	.	i	.
CCCCn1cnc2c(=O)[nH]c(N)nc21	1%	-11%	.	.	.
COc1ccccc1C(=O)NCC(=O)N=Nc1c(O)n(C(C)C)c2ccccc12	-15%	23µM*	.	i	0%
Cc1ccc(F)cc1NC(=O)/C=C/c1ccc(S(=O)(=O)N2CCOCC2)cc1	-10%	16µM*	-7%	i	0%
CCCC[C@@H](CNC)NC[C@H](NCCCCC1CCCCC1)C(C)C	-18%	7%	25µM*	?	-3%
CC(=O)c1ccc(NC(=O)COc2ccccc2-c2nc(-c3ccc(C)cc3)no2)cc1	-17%	26µM*	15%	i	6%
C=C1CC(Cn2cc(Br)c(=O)[nH]c2=O)(c2ccc(-c3ccccc3)cc2)OC1=O (configuration not stated)	?	?	28µM*	?	?
O=C(NNC(=O)c1ccc([N+](=O)[O-])cc1)c1ccc(Br)cc1	3%	-19%	-6%	i	-1%
O=C(NNC(=O)c1ccccc1-c1ccccc1C(=O)O)c1ccccc1	-11%	6%	8%	i	0%
CN(Cc1ccccc1)C(=O)c1ccc2c(c1)N(Cc1ccc(Cl)cc1)C(=O)c1ccccc1S2=O (configuration not stated)	-29%	21µM*	9%	i	0%
FC(F)(F)c1cccc(NC(=S)N(CCCN2CCCC2)Cc2cccn2Cc2ccc(Cl)cc2)c1	-7%	-29%	16µM*	28µM*	0%
CSC1(SC2=NCCN2)SC2(NCCN2)S1	7.3µM*	8.2µM*	?	?	24%
Cc1ccc(-n2c(SCc3nc(-c4ccc(Cl)cc4)no3)nnc2-c2ccncc2)cc1	-24%	23µM*	-21%	?	5%
O=C(N/N=C\c1ccc(CNS(=O)(=O)c2ccccc2)o1)C(=O)Nc1ccc(F)cc1	-5%	3%	15%	i	1%[9.22 µM]
O=C(NCc1nnc2n1CCN(Cc1ccccc1C(F)(F)F)CC2)c1ccncc1	.	.	.	i	.
CC(=O)CCSc1nnc(-c2cccc(S(=O)(=O)N3CCOCC3)c2)o1	-1%	9%	-2%	i	0%
C=CCc1cccc(C=Nc2cc(Br)ccc2O)c1O	-17%	?	3%	i	6.3µM*
COc1cc(/C=C2\SC(=S)N(NC(=O)c3ccc(O)cc3)C2=O)ccc1O	-6%	-6%	20%	.	2%
CC(=O)c1ccc(Nc2nc(N3CCOCC3)nc(N3CCOCC3)n2)cc1	-7%	?	21%	i	4%
Cc1nc2ccc(NC(=O)c3ccc(S(=O)(=O)N(C)c4ccccc4)cc3)cc2s1	-11%	?	30µM*	?	4%
C/C(=N\NC(=O)c1nnn(-c2nonc2N)c1CN(C)c1ccccc1)c1ccccc1O	-18%	8.2µM*	?	i	-1%
COc1ccccc1-n1cc(C(=O)NCCN2Cc3ccccc3OC(c3ccsc3)C2)cn1 (configuration not stated)	.	.	.	i	.
O=C(NCCc1ccccc1)c1ccc(Cn2c(=O)c3cccn3c3cccnc32)cc1	-3%	12%	.	.	0%
O=C(Nc1cccc(Cl)c1Cl)C1CC(=O)N(c2ccc(Br)cc2)C1 (configuration not stated)	-12%[1.84 µM]	7.3µM*	-28%	i	-1%
CCCCC(=O)NC1(C(F)(F)F)C(=O)Nc2c1c(=O)[nH]c(=O)n2-c1ccc(F)cc1 (configuration not stated)	-2%	.	3%	i	0%
Oc1ccc(C[C@H]2CNC(=S)N2CC2CCCN2C[C@H](Cc2ccccc2)N2C[C@H](Cc3ccc(O)cc3)N(CC3CCCCCC3)C2=S)cc1 (some centres not stated)	-8%	?	?	?	-3%
